From PubChem BioAssay
The entries come from a sample that favours hits as a whole.
ER stress death – ER stress cell death inhibition. 0.33% of 48,000 active. AID 1010. CSM14.1 thapsigargin ER stress survival, ATP luminescence. relative survival (cellular ATP), % at 15 µg/mL (by protocol);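 active means survival measured by cellular ATP above 50% at 15 µg/ml in the first screen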;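 further: cell death triggered by about 15 µM thapsigargin; ATP read 24 h after thapsigargin was added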
Numbers stand for hits; - = inactive.

SMILES	ER stress death
COC(=O)c1ccc(-c2nc3sc4c(c3c(=O)[nH]2)CCCC4)cc1	-
COc1ccc(C(=O)N/C(=C\c2ccc(Cl)cc2)C(=O)NCC2CCCO2)cc1 (stereo not given)	-
O=C(NCC1CCCO1)/C(=C/c1ccc(-c2ccccc2Cl)o1)NC(=O)c1ccccc1 (stereo not given)	87.2
COc1ccc(C2CC(=O)C3=C(C2)Nc2ccccc2NC3c2ccc(Br)s2)cc1 (stereo not given)	85
Cc1cccc(NC(=O)C(=O)N/N=C/c2c(Cl)cccc2Cl)c1C	-
COc1ccc(C2CC(=O)C3=C(C2)Nc2ccccc2NC3c2cccc(O)c2)cc1 (stereo not given)	-
COC(=O)CCC(=O)Nc1ccc(C)cc1C	-
O=C1CC(c2ccc(Cl)cc2)CC2=C1C(c1cccs1)Nc1ccccc1N2 (stereo not given)	68
Cc1ccc2c(c1)NC(c1ccc(F)cc1)C1=C(CC(c3ccccc3)CC1=O)N2 (stereo not given)	-
N#C/C(=C\c1ccc(-c2ccc(Cl)c(C(=O)O)c2)o1)C(=O)NCC1CCCO1 (stereo not given)	-
O=C(c1ccc([N+](=O)[O-])cc1)N1CCN(Cc2cccc(Oc3ccccc3)c2)CC1	69
COc1ccc(C2CC(=O)C3=C(C2)Nc2ccccc2NC3c2ccc3ccccc3c2)cc1 (stereo not given)	50
COc1ccc(C2CC(=O)C3=C(C2)Nc2ccccc2NC3c2cc(OC)c(OC)cc2Br)cc1 (stereo not given)	-
COc1ccc(C(=O)N2CCN(Cc3cccc(C)c3)CC2)cc1OC	-
COc1cc(C(=O)NC(NC(=S)Nc2ccc(F)cc2)C(Cl)(Cl)Cl)cc(OC)c1OC (stereo not given)	-
COc1ccc(C(=O)N/C(=C/c2ccc(Br)cc2)c2nc3ccccc3[nH]2)cc1	-
CCOc1ccccc1NC(=O)c1c(NC(=O)c2ccccc2F)sc2c1CCCCC2	-
O=C1c2cccc3c([N+](=O)[O-])ccc(c23)C(=O)N1n1cnnc1	-
COc1cc(/C=C(\C#N)C(=O)c2ccccc2)cc(OC)c1OC	-
CC1=C(C(=O)OCC2CCCO2)C(c2ccc(F)cc2)C2=C(CCCC2=O)N1 (stereo not given)	-
COc1cccc(-n2c(/C=C/c3cn(C)c4ccccc34)nc3ccccc3c2=O)c1	76.5
CSc1ccc(C2Nc3ccccc3NC3=C2C(=O)CC(c2ccc4c(c2)OCO4)C3)cc1 (stereo not given)	-
O=C(O)CSCCS(=O)(=O)c1ccccc1	-
Cc1cccc(CN2CCN(C(=O)c3ccc([N+](=O)[O-])cc3)CC2)c1	-
CCOC(=O)C1C(=O)C=C(c2ccc(OC)cc2)CC1c1ccccc1 (stereo not given)	-
SMILES	ER stress death
CCOc1ccc(CN2CCN(C(=O)c3ccc([N+](=O)[O-])cc3)CC2)cc1	-
O=C(c1ccc([N+](=O)[O-])cc1)N1CCN(Cc2cccnc2)CC1	-
CCN(CC)CCCOc1cccc(OC)c1	-
O=[N+]([O-])c1ccc(S(=O)(=O)N(CCO)CCO)cc1	-
O=c1ccc2ccc(OCc3cccc(Cl)c3)cc2o1	-
COc1cccc(CNc2ccc3c(c2)ncn3-c2ccccc2)c1OC	89.4
COc1cccc(C(=O)NNC(N)=O)c1	-
COc1ccc(C(=O)Nc2ccc(C)cc2C)cc1OC	-
O=C(Nc1ccccc1[N+](=O)[O-])c1ccccc1Cl	-
COc1ccc(N2C(=O)CC(N3CCN(C(c4ccccc4)c4ccc(Cl)cc4)CC3)C2=O)cc1 (stereo not given)	110.1
O=C1CCCC2=C1C(c1ccc(Br)cc1)Nc1ccc(C(=O)c3ccccc3)cc1N2 (stereo not given)	66
COc1cc(C2Nc3ccccc3NC3=C2C(=O)CC(c2ccc(Cl)cc2)C3)cc(OC)c1OC (stereo not given)	-
O=C(Nc1cccc(Br)c1)c1cccs1	-
COc1ccc(C2CC(=O)C3=C(C2)Nc2ccccc2NC3c2ccc(C)c([N+](=O)[O-])c2)cc1OC (stereo not given)	-
COc1cc(/C=C2/SC(NC(C)=O)=NC2=O)cc(OC)c1OC	-
COc1ccc(C2CC(=O)C3=C(C2)Nc2ccccc2NC3c2cc(OC)c(OC)cc2OC)cc1 (stereo not given)	-
Cc1cc2nc(-c3cc(NC(=O)COc4ccccc4)ccc3O)oc2cc1C	-
COc1ccc(CNc2ccc(C)c(C)c2)c(OC)c1C	-
Cc1cc(NS(=O)(=O)c2ccccc2[N+](=O)[O-])no1	-
Nc1ccc(-c2nnc(-c3ccncc3)o2)cc1	-
COc1cc2c(cc1NCc1ccc([N+](=O)[O-])cc1)oc1ccccc12	-
O=C1CC(c2ccccc2)CC2=C1C(c1ccc(F)c(Br)c1)Nc1ccccc1N2 (stereo not given)	-
Brc1ccc(OCCN2CCCC2)cc1	-
O=C(CC1SC(=Nc2ccccc2)N(c2ccccc2)C1=O)Nc1ccc(F)cc1 (stereo not given)	-
CCCN1C(=O)/C(=C/c2nc3ccccc3c(=O)n2-c2ccccc2[N+](=O)[O-])c2ccccc21	-
SMILES	ER stress death
Cc1ccc(Cl)cc1NC(=O)CSC(N)=O	-
CCCCCCNC(=O)c1[nH]ncc1[N+](=O)[O-]	-
COc1ccc(C2CC(=O)C3=C(C2)Nc2ccccc2NC3c2cc(Br)ccc2OC)cc1OC (stereo not given)	111.8
C=CCN1C(=O)/C(=C\c2ccc(OCc3ccccc3Cl)cc2)SC1=S	-
COc1ccc(/C=C(/c2ccccc2)c2nc3ccccc3[nH]2)cc1	51.1
CCOc1cc(C2Nc3ccccc3NC3=C2C(=O)CC(c2ccc(OC)cc2)C3)cc(Cl)c1O (stereo not given)	112
CN(C)c1ccc(/C=C(/c2ccccc2)c2nc3ccccc3[nH]2)cc1	-
COc1ccc(C2CC(=O)C3=C(C2)Nc2ccccc2NC3c2ccc(Cl)c([N+](=O)[O-])c2)cc1 (stereo not given)	104
O=C(c1ccncc1)N1CCN(Cc2cccc(Oc3ccccc3)c2)CC1	-
Cc1ccc(/C=N/NC(=O)c2ccc(C(=O)N/N=C/c3ccc(C)o3)o2)o1	-
COc1ccc(N=C2SC(C(=O)N3CCN(c4ccc(F)cc4)CC3)CC(=O)N2C)cc1 (stereo not given)	-
COc1cc2c(cc1NCc1ccncc1)oc1ccccc12	93.4
CCC(=O)NC(OCc1ccccc1)(C(F)(F)F)C(F)(F)F	-
O=C1NC(=S)N(c2ccc(Cl)cc2)C(=O)/C1=C/C=C/c1ccccc1	-
O=C1CCCC2=C1C(c1cccnc1)Nc1ccc(C(=O)c3ccccc3)cc1N2 (stereo not given)	-
Cc1ccc(C2Nc3ccccc3NC3=C2C(=O)CC(c2ccc(Cl)cc2)C3)cc1 (stereo not given)	-
O=C(c1ccc(F)cc1)N1CCN(CCCc2ccccc2)CC1	-
CN(C)CCN1C(=O)C(=O)/C(=C(/O)c2ccccc2)C1c1ccccc1[N+](=O)[O-] (stereo not given)	-
O=C(N/N=C/c1c(F)cccc1Cl)c1ccc(O)cc1O	-
NS(=O)(=O)c1ccc(N/C=C/C(=O)c2ccc(Cl)c(Cl)c2)cc1	-
Cc1cc(N2C(=O)NC(=O)/C(=C\C=C\c3ccco3)C2=O)ccc1Br	-
O=C(CN(Cc1ccccc1)S(=O)(=O)c1ccccc1)NCc1ccc(Cl)cc1	-
O=C1CC(c2ccccc2)CC2=C1C(c1cccc(Br)c1)Nc1ccccc1N2 (stereo not given)	88
COc1ccc(C2CC(=O)C3=C(C2)Nc2ccccc2NC3c2c(F)cccc2F)cc1 (stereo not given)	-
COc1ccc(Br)cc1/C=N/NC(=O)CSc1nc2ccccc2n1C	-
COc1ccc(/C=C/C(=O)c2ccc(F)cc2)c(OC)c1	-
O=C1NC(=S)N(c2cccc(Cl)c2)C(=O)/C1=C\C=C\c1ccccc1[N+](=O)[O-]	-
